High-throughput results from PubChem.
Only some compounds are listed: those with a hit (about 7.9% of all), similar ones and a draw of the others.
MARV entry inh = inhibitors of Marburg virus binding or cell entry | Marburg virus pseudotyped entry inhibition, cell reporter | Potency, µM (titrated, usually from 37.8 µM), for the others: at the top dose activity change, negative = inhibition, usual class: inhibitors | 300,000 tested, 1.8% active | AID 540276; calls by dose curve; tested in HEK293 cells; further: potency means the concentration at half of the fitted maximal effect
Lassa entry inh = inhibitors of Lassa virus binding or cell entry; 300,000 tested, 1.2% active; Potency, µM (highest dose often 37.9 µM), for the others: at the top dose activity change, negative = inhibition, actives largely listed as inhibitors; AID 540256; Lassa virus pseudotype entry inhibition, cell reporter; calls by dose curve; tested in HEK293 cells; further: potency means the concentration at half of the fitted maximal effect; nearly all actives have a fitted effect of over 50% in size
HCV inhibitor = HCV inhibition | AID 651820 | 340,000 tested, 3.4% active | Huh7.5.1 HCVcc-Cre infection, luciferase reporter, 44 h | Potency, µM (highest dose often 41.8 µM), for the others: at the top dose activity change, negative = inhibition, most hits filed as inhibitors; active means well fitted inhibition curve with a large enough effect; inconclusive means small, poorly fitted or top-dose-only effect, or another doubt; inactive means no such curve, though single readings can be large or run the other way; further: potency means the concentration at half of the fitted maximal effect
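Reporter virus HCVcc-Cre (~0.5 moi) infects cells exposed to compound; seeding density 1,000 cells/well with 4 h settling beforehand. Luminescence, 15 sec read, taken 44 h post-infection following a 15 min RT substrate incubation.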
FMDV antiviral = antivirals against foot and mouth disease virus; FMDV antiviral cell-based qHTS; 410,000 tested, 1.2% active; Potency, µM (titrated, usually from 57.9 µM), without a hit: at the top dose activity change, negative = inhibition, usual class: inhibitors; calls by dose curve; tested in HEK293T cells; further: read-out not given here; potency means the concentration at half of the fitted maximal effect; nearly all actives have a fitted effect of over 45% in size
HCMV inh = human cytomegalovirus inhibition. activity change, negative = inhibition, % at 57.5 µM. 410,000 tested, 4.5% active. HFF cells, HCMV-luciferase reporter, 72 h; stronger effect = lower value. AID 1259415; in the data active means activity change below about -60%; inconclusive means no clear call, values can overlap the other calls; inactive means above about -39%
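Luciferase read-out from HCMV-luciferase-infected HFFs (MOI 1 PFU/cell) 72 h post infection at 37C; compounds added after 16 h cell attachment; activity normalized between buffer-only basal and Salinomycin (10uM) inhibitor controls.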
Numbers without * were called inactive; ? = inconclusive; / = no result given; [ ] = another dose, or the depositor's remark. On the % scale 0 is the no-effect control and ±100 the full control effect.

SMILES	MARV entry inh	Lassa entry inh	HCV inhibitor	FMDV antiviral	HCMV inh
NS(=O)(=O)c1ccc(NC(=O)c2ccc(-c3ccccc3)cc2)cc1	-4%[46.1 µM]	12%[46.1 µM]	10%	-2%	?
CC(C)c1ccc(S(=O)(=O)N2CCC(C(=O)N3CCN(c4cccc(Cl)c4)CC3)CC2)cc1	/	/	?	-16%	-69*
COc1ccccc1C(=O)N/N=C/c1ccc2c(c1)OCO2	?	?	3%	49%	91
Nc1cc(-c2ccccc2)nc2ccccc12	/	/	/	/	8
C#CCNC(=O)C[C@@H]1C[C@@]2(C(=O)OC)CCCCC=C2N(Cc2cccc3ccccc23)C1=O	/	/	/	-24%	2
CC(C)(C)NC(=O)C(c1ccc(O)cc1)N(C(=O)CCC(=O)Nc1nccs1)c1ccccc1F (stereo not drawn)	?	10%	3%	-11%	?
CC1CCCC(C)N1C(=C(Cl)Cl)C(=C1SCCS1)[N+](=O)[O-] (stereo not drawn)	?	-5%	?	59%	-69*
COCCN(C(=O)CCl)C(C(=O)NC1CCCCC1)c1ccccc1C (stereo not drawn)	8.9µM*	?	?	20µM*	-98*
Cc1cccc(-n2nc(C)c(C(=O)Nc3cc(C)ccc3C)c2-n2cccc2)c1	/	-11%[46.1 µM]	/	?	?
Cc1cccc(Oc2ccc(N)cc2)c1	23%	-1%	?	0%	61
Cc1cc(C(=O)NCCN2CCN(c3cccc(Cl)c3)CC2)n(-c2ccccc2)n1	7.3µM*	7.3µM*	?	?	-36
COc1cccc(/C=N/NC(=O)CNC(=O)c2ccc3c(c2)OCCO3)c1O	-28%	?	8%	-20%	12
Cn1c(N2CCOCC2)c(/C=N/OC(=O)c2ccc(F)cc2)c2ccccc21	?	?	3.5µM*	-10%	-95*
COc1ccc(CCNC(=O)c2ccc3c(c2)ncn3-c2ccc(C(C)C)cc2)cc1OC	/	?	/	0%	-32
CCCC(c1nnnn1C1CCCCC1)N1C(=O)C(=O)c2ccccc21 (stereo not drawn)	/	/	/	/	-17
COc1ccc(S(=O)(=O)NCCc2nnc3ccc(SCC(=O)Nc4cc(C)cc(C)c4)nn23)cc1	/	0%[46.1 µM]	/	-12%	3
O=[N+]([O-])c1cccc(/C=N/Nc2nc(N3CCCCC3)nc(N3CCCCC3)n2)c1	-3%[46.1 µM]	11%[46.1 µM]	5.6µM*	-28%	-10
COc1ccc(NC(=O)CCCN2C(=O)/C(=C\c3ccco3)SC2=S)cc1	-5%	?	?	?	-101*
COc1ccc(NC(=O)c2c(-c3ccc(C)cc3)nnc3ccccc23)cc1OC	/	-9%[46.1 µM]	/	33%	0
CCOC(=O)CNS(=O)(=O)c1cc(-c2nnc(Nc3ccc4c(c3)OCO4)c3ccccc23)ccc1C	?	-24%	?	35%	-65*
CCCN(C/C=C/I)C1CCc2cccc(O)c2C1 (stereo not drawn)	/	/	/	-14%	/
O=S(=O)(c1ccccc1)N1CCC(O)(CSc2ccc(F)cc2)CC1	?	?	11µM*	?	-86*
Cc1cccc(N(CC(=O)Nc2ccccc2-c2ccccc2)S(=O)(=O)c2ccccc2)c1C	?	-29%	?	-25%	-61*
O=C(Nc1ccc2ccccc2c1)c1cc(F)c(F)cc1Cl	7.1µM*	?	-29%	31%	37
CCCn1c(=S)[nH]c2cc(C(=O)N3CCc4ccccc43)ccc2c1=O	?	-2%	?	-9%	-39
COc1ccc(CNCCC(c2ccc(F)cc2)c2ccc(OC(C)C)cc2)cc1OC (stereo not drawn)	?	?	?	-1%	-97*
N#C/C(=C\c1ccc(N2CCOCC2)o1)c1ccccc1	?	?	11µM*	/	52
